Molecules are shown by their SMILES. Results filed as inconclusive are left out. A call without a number means that no potency is given here. Calls of active or inactive are those of the source. Calls come from the whole dose curve; as a rule, active = well fitted cell-killing curve with a large enough effect; inconclusive = small, poorly fitted or top-dose-only effect, or effect the other way; inactive = flat fitted curve, though single readings scatter.

This experiment relates to HeLa. The experiment can be described thus: Primary qHTS to identify gynecologic anti-cancer compounds using libraries of approved drugs and bioactive compounds (AID 1345084). Note: nearly all actives have a fitted effect of over 55% in size. Conditions: Gynecologic cancer cell panel viability, ATPlite luminescence, 48 h; series mostly up to 57.5 µM. The essentials: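 48 h compound exposure at 37 C, 5% CO2; five-point qHTS. ATPlite luminescence readout of cell ATP.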
(In qHTS, concentration-response curves come from the screen itself.)
As for `COc1ccc(C(OC2OC(CO)C(O)C(O)C2O)C(C)O)cc1` (centres undefined), the Potency result was “inactive”.

`CCOC(=O)N1CCC(NCCNC(=O)c2ccccc2C)CC1`: the Potency result is “inactive”.

`CCC(C)C(=O)O[C@@H]1[C@@H](O)[C@@H](O[C@H]2O[C@H](CO)[C@@H](O)[C@H](O)[C@H]2O)O[C@H](CO)[C@H]1O` (some centres undefined): the Potency result was “inactive”.

Turning to `Nc1ncnc2c1ncn2[C@H]1CCCO1`, the Potency entry is “inactive”.

With `COc1cc(-c2cccc(O)c2)cc2c1OCO2`, the Potency entry was “inactive”.

`Nc1nc(CC(=O)Nc2ccc(CCNCC(O)c3ccccc3)cc2)cs1` (centres undefined): the Potency result is “inactive”.

As to `O=C(/C=C/c1c(C(=O)O)[nH]c2cc(Cl)cc(Cl)c12)Nc1ccccc1`, the Potency entry was “inactive”.

Regarding `CC1CCC2C(C)(C)C(O)CCC2(C)C12Cc1c(O)cc3c(c1O2)CN=C3N` (centres undefined), the Potency result was “inactive”.

As to `CC[C@H]1OC(=O)C[C@@H](O)[C@H](C)[C@@H](O[C@@H]2O[C@H](C)[C@@H](O)[C@H](N(C)C)[C@H]2O)[C@@H](CCN2C[C@H](C)C[C@H](C)C2)C[C@@H](C)C(=O)/C=C/C(C)=C/[C@@H]1CO[C@@H]1O[C@H](C)[C@@H](O)[C@@H](OC)[C@H]1OC`, the Potency result was “inactive”.

For the compound `C[C@]12C=CC(=O)C=C1CC[C@@H]1[C@@H]2[C@@H](O)C[C@@]2(C)[C@H]1CC[C@]2(O)C(=O)COC(=O)CCC(=O)O`, the Potency entry was “inactive”.

Take `CC(C)=CCc1ccc(Oc2c(O)cc(C)cc2CO)c(C(=O)O)c1O`: the Potency result is “inactive”.

Consider `NS(=O)(=O)NCCNc1nonc1C(=Nc1ccc(F)c(Br)c1)NO`, for which the Potency entry was “inactive”.

Take `CCC(=O)NS(=O)(=O)c1ccc(-c2c(-c3ccccc3)noc2C)cc1`: the Potency result was “inactive”.

As for `CC(=O)OC1C(O)C(C)=C(CCC(C)CC(=O)O)C2(C)CCCC(C)(C)C12` (centres undefined), the Potency entry was “inactive”.

Values taken from PubChem BioAssay (NCATS).
